Results published in the supplement of paper PMC10646978.
± gives the standard deviation.

Tests used:
Details in all cases: modulator concentration 10 µM
[1] = tested on: RAW-Dual (murine macrophage reporter line); test: NF-kB reporter (SEAP) activity fold change vs agonist alone; higher = enhanced NF-kB activity
Outline: (§1)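 RAW-Dual murine macrophage reporter cells were seeded at 50 000 per well in 384-well plates and pre-incubated 1 hour at 37 °C with compound pin-transferred to 10 μM final. After 1 hour, a PRR agonist was added and cells incubated overnight. Supernatant NF-κB (SEAP, QUANTI-Blue, 620 nm absorbance) and IRF (Lucia luciferase, QUANTI-Luc, luminescence) signals were divided by the mean agonist-only control on the same plate to give fold change. Two replicate plates were averaged, with errors by propagation.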

[2] = tested on: RAW-Dual (murine macrophage reporter line); test: IRF reporter (Lucia luciferase) activity fold change vs agonist alone; higher = enhanced IRF activity
Outline: as §1

[3] = tested on: RAW-Dual (murine macrophage reporter line); test: viability score (confluency relative to resting cells, overnight) (fraction); higher = more viable, active = viable (0.7 or more)
Outline: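 Compound was added at a final 10 μM to RAW-Dual macrophages in 384-well plates and left overnight. Confluency was imaged with IncuCyte, and two masks were generated in IncuCyte software over all imaged wells. Each viability score is confluency relative to resting cells, and a compound met the cutoff only when both masks were above 70% of resting cells.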

[4] = agonist: CpG ODN 1826 0.5 ug/mL

CC(=O)c1ccc(Nc2ncnc(Nc3ccc(C(C)=O)cc3)c2[N+](=O)[O-])cc1
NF-kB reporter [1, 4]: 1.04 ± 0.1 | NF-kB reporter ([1]; agonist: LPS 0.1 ug/mL): 1.09 ± 0.076 | NF-kB reporter ([1]; agonist: MPLA […]): 0.939 ± 0.045 | IRF reporter ([2]; agonist: 3'3'-cGAMP 10 ug/mL): 1.01 ± 0.091 | IRF reporter ([2]; agonist: LPS 0.1 ug/mL): 1.06 ± 0.052 | IRF reporter ([2]; agonist: MPLA […]): 0.994 ± 0.076 | viability score [3]: 0.991 (active)

COc1ccc(CNc2nc(N3CCC[C@H]3CO)ncc2C(=O)NCc2ncccn2)cc1Cl
NF-kB reporter [1, 4]: 0.245 ± 0.011 | NF-kB reporter ([1]; agonist: LPS 0.1 ug/mL): 0.629 ± 0.12 | NF-kB reporter ([1]; agonist: MPLA […]): 0.771 ± 0.043 | IRF reporter ([2]; agonist: 3'3'-cGAMP 10 ug/mL): 1.51 ± 0.23 | IRF reporter ([2]; agonist: LPS 0.1 ug/mL): 1.39 ± 0.4 | IRF reporter ([2]; agonist: MPLA […]): 1.23 ± 0.36 | viability score [3]: 1 (active)

COC(=O)CCS(=O)(=O)c1ccc2ccccc2c1
NF-kB reporter [1, 4]: 0.886 ± 0.055 | NF-kB reporter ([1]; agonist: LPS 0.1 ug/mL): 1.01 ± 0.1 | NF-kB reporter ([1]; agonist: MPLA […]): 1.05 ± 0.091 | IRF reporter ([2]; agonist: 3'3'-cGAMP 10 ug/mL): 1.08 ± 0.059 | IRF reporter ([2]; agonist: LPS 0.1 ug/mL): 1.31 ± 0.16 | IRF reporter ([2]; agonist: MPLA […]): 1.06 ± 0.095 | viability score [3]: 0.995 (active)

COc1ccc(OC)c(Nc2nc(-c3c(C)nc4ncccn34)cs2)c1
NF-kB reporter [1, 4]: 2.14 ± 0.18 | NF-kB reporter ([1]; agonist: LPS 0.1 ug/mL): 1.35 ± 0.12 | NF-kB reporter ([1]; agonist: MPLA […]): 1.09 ± 0.083 | IRF reporter ([2]; agonist: 3'3'-cGAMP 10 ug/mL): 0.3 ± 0.014 | IRF reporter ([2]; agonist: LPS 0.1 ug/mL): 0.381 ± 0.035 | IRF reporter ([2]; agonist: MPLA […]): 0.361 ± 0.066 | viability score [3]: 0.907 (active)

COc1ccc(CN2CCN(C(c3ccc(F)cc3)c3ccc(F)cc3)CC2)c(OC)c1OC.Cl.Cl
NF-kB reporter [1, 4]: 0.742 ± 0.032 | NF-kB reporter ([1]; agonist: LPS 0.1 ug/mL): 0.927 ± 0.084 | NF-kB reporter ([1]; agonist: MPLA […]): 0.916 ± 0.049 | IRF reporter ([2]; agonist: 3'3'-cGAMP 10 ug/mL): 0.604 ± 0.038 | IRF reporter ([2]; agonist: LPS 0.1 ug/mL): 1.02 ± 0.24 | IRF reporter ([2]; agonist: MPLA […]): 1.17 ± 0.47 | viability score [3]: 0.985 (active)

COc1ccc(C(=O)Oc2ccc(-c3ccc(C)cc3)cc2)cc1OC
NF-kB reporter [1, 4]: 0.744 ± 0.058 | NF-kB reporter ([1]; agonist: LPS 0.1 ug/mL): 0.892 ± 0.042 | NF-kB reporter ([1]; agonist: MPLA […]): 1 ± 0.09 | IRF reporter ([2]; agonist: 3'3'-cGAMP 10 ug/mL): 0.957 ± 0.069 | IRF reporter ([2]; agonist: LPS 0.1 ug/mL): 1.22 ± 0.09 | IRF reporter ([2]; agonist: MPLA […]): 1.27 ± 0.15 | viability score [3]: 0.996 (active)

Fc1ccccc1C=NNc1nc(-c2ccccc2)cc(-c2ccccc2)n1
NF-kB reporter [1, 4]: 1.03 ± 0.25 | NF-kB reporter ([1]; agonist: LPS 0.1 ug/mL): 1.19 ± 0.094 | NF-kB reporter ([1]; agonist: MPLA […]): 1.05 ± 0.17 | IRF reporter ([2]; agonist: 3'3'-cGAMP 10 ug/mL): 1.01 ± 0.028 | IRF reporter ([2]; agonist: LPS 0.1 ug/mL): 1.14 ± 0.15 | IRF reporter ([2]; agonist: MPLA […]): 1.51 ± 0.37 | viability score [3]: 1 (active)

Cc1oncc1C(=O)NCc1cc(C2CC2)n(C)n1
NF-kB reporter [1, 4]: 0.927 ± 0.087 | NF-kB reporter ([1]; agonist: LPS 0.1 ug/mL): 0.954 ± 0.12 | NF-kB reporter ([1]; agonist: MPLA […]): 0.975 ± 0.065 | IRF reporter ([2]; agonist: 3'3'-cGAMP 10 ug/mL): 0.946 ± 0.04 | IRF reporter ([2]; agonist: LPS 0.1 ug/mL): 0.982 ± 0.072 | IRF reporter ([2]; agonist: MPLA […]): 0.921 ± 0.24 | viability score [3]: 0.997 (active)

Cc1cc2c(C)cc[n+](CCCS(=O)(=O)[O-])c2cc1C
NF-kB reporter [1, 4]: 0.942 ± 0.078 | NF-kB reporter ([1]; agonist: LPS 0.1 ug/mL): 1.05 ± 0.066 | NF-kB reporter ([1]; agonist: MPLA […]): 0.918 ± 0.059 | IRF reporter ([2]; agonist: 3'3'-cGAMP 10 ug/mL): 0.946 ± 0.038 | IRF reporter ([2]; agonist: LPS 0.1 ug/mL): 1.42 ± 0.09 | IRF reporter ([2]; agonist: MPLA […]): 1.3 ± 0.22 | viability score [3]: 1 (active)

Cc1cccc(Cn2c(=O)c3nscc3n(Cc3ccc(F)c(F)c3)c2=O)c1
NF-kB reporter [1, 4]: 1.14 ± 0.099 | NF-kB reporter ([1]; agonist: LPS 0.1 ug/mL): 1.09 ± 0.087 | NF-kB reporter ([1]; agonist: MPLA […]): 1.21 ± 0.11 | IRF reporter ([2]; agonist: 3'3'-cGAMP 10 ug/mL): 0.997 ± 0.048 | IRF reporter ([2]; agonist: LPS 0.1 ug/mL): 1.01 ± 0.093 | IRF reporter ([2]; agonist: MPLA […]): 0.899 ± 0.22 | viability score [3]: 0.995 (active)

c1cnn(-c2ccc(N=Nc3ccc(-n4cccn4)cc3)cc2)c1
NF-kB reporter [1, 4]: 0.939 ± 0.087 | NF-kB reporter ([1]; agonist: LPS 0.1 ug/mL): 1.05 ± 0.083 | NF-kB reporter ([1]; agonist: MPLA […]): 0.966 ± 0.082 | IRF reporter ([2]; agonist: 3'3'-cGAMP 10 ug/mL): 0.814 ± 0.037 | IRF reporter ([2]; agonist: LPS 0.1 ug/mL): 1.09 ± 0.1 | IRF reporter ([2]; agonist: MPLA […]): 1.02 ± 0.12 | viability score [3]: 0.996 (active)

Cl.O[C@@H](CNC[C@H](O)[C@H]1CCc2cc(F)ccc2O1)[C@@H]1CCc2cc(F)ccc2O1
NF-kB reporter [1, 4]: 0.947 ± 0.09 | NF-kB reporter ([1]; agonist: LPS 0.1 ug/mL): 0.759 ± 0.049 | NF-kB reporter ([1]; agonist: MPLA […]): 0.982 ± 0.028 | IRF reporter ([2]; agonist: 3'3'-cGAMP 10 ug/mL): 0.68 ± 0.087 | IRF reporter ([2]; agonist: LPS 0.1 ug/mL): 0.642 ± 0.021 | IRF reporter ([2]; agonist: MPLA […]): 1.13 ± 0.21 | viability score [3]: 0.13 (inactive)

Nc1ccccc1S(N)(=O)=O [Prestw-913]
NF-kB reporter [1, 4]: 0.95 ± 0.19 | NF-kB reporter ([1]; agonist: LPS 0.1 ug/mL): 1.07 ± 0.13 | NF-kB reporter ([1]; agonist: MPLA […]): 1.04 ± 0.092 | IRF reporter ([2]; agonist: 3'3'-cGAMP 10 ug/mL): 0.943 ± 0.062 | IRF reporter ([2]; agonist: LPS 0.1 ug/mL): 0.991 ± 0.23 | IRF reporter ([2]; agonist: MPLA […]): 1.1 ± 0.2 | viability score [3]: 0.995 (active)
